# Measurements as given in PubChem BioAssay (Tox21).
# “And” between values parts separate entries of the source, which are not always exact repeats. Equal values may be shown once. Unmarked numbers belong to inactive results. Results filed as inconclusive are left out. Where a call stands in place of a potency, no number is given. The source made the active and inactive calls. The call rests on the fitted dose curve; in most records, active means well fitted curve in the direction sought with a large enough effect in the repeat runs; inconclusive means weak or mixed curves; inactive means no such curve, though single readings can be large; an effect the other way counts as inactive or inconclusive.
# Experiments:
# [1] = Human pregnane X receptor (PXR) small molecule agonists, qHTS cell viability counter screen (AID 1346977); further: nearly all actives have a fitted effect of over 50% in size; further: potency means the concentration at half of the fitted maximal effect
# How it was run: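 Tox21 qHTS format; PXR-Luc HepG2, 2,000/well, charcoal-stripped FBS 5%. Cpd exposure 24hr. Read: CellTiter-Fluor fluorescence, multiplexed with luciferase.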
# [2] = Caspase-3/7 induction in HepG2 cells by small molecules, qHTS assay (AID 1346978); further: nearly all actives have a fitted effect of over 15% in size
# How it was run: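 Wild-type HepG2 cells, 2,000/well, settled 5 hr at 37 C and 5% CO2, then compound-treated for 17 hr; caspase-3/7 activity read by luminescent Caspase-Glo 3/7 after 30 min at room temperature.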
# [3] = Caspase-3/7 induction in CHO-K1 cells by small molecules, qHTS cell viability counter screen (AID 1346979); further: nearly all actives have a fitted effect of over 35% in size; further: potency means the concentration at half of the fitted maximal effect
# How it was run: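 CellTiter-Fluor viability check, qHTS format: wild-type CHO-K1, 16hr compound treatment, 1hr reagent incubation, fluorescence read.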
# [4] = Caspase-3/7 induction in HepG2 cells by small molecules, qHTS cell viability counter screen (AID 1346981); further: nearly all actives have a fitted effect of over 30% in size; further: potency means the concentration at half of the fitted maximal effect; on activity change, negative = cytotoxicity: series mostly up to about 92 µM
# How it was run: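 Wild-type HepG2 cells (2,000/well) were allowed to settle for 5 hr at 37 C, 5% CO2, then dosed with compounds in DMSO by pin transfer. After 16 hr at 37 C, CellTiter-Fluor was added and fluorescence read 1 hr later.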
# [5] = target: Nuclear receptor subfamily 1 group I member 2 (Homo sapiens) (UniProt O75469); experiment: Human pregnane X receptor (PXR) small molecule agonists, qHTS assay (AID 1346982); further: nearly all actives have a fitted effect of over 35% in size; further: potency means the concentration at half of the fitted maximal effect
# Sequence of Nuclear receptor subfamily 1 group I member 2 (Homo sapiens) (O75469 whole entry, looked up): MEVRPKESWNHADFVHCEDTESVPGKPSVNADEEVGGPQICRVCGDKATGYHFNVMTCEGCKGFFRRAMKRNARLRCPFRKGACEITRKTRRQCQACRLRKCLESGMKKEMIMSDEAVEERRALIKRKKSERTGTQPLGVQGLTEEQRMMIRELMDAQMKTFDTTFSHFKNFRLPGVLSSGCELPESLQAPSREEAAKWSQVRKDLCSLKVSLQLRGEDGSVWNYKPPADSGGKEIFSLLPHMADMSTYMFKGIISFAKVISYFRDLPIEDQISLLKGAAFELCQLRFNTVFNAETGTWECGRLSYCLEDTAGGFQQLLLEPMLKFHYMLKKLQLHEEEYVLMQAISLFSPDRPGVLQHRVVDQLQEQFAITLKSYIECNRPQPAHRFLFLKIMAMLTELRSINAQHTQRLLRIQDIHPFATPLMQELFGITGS
# How it was run: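 PXR-Luc HepG2 cells (CYP3A4 promoter-driven luciferase) were seeded in medium with 5% charcoal-stripped FBS, left 5 hr at 37 C, then exposed to compounds in DMSO for 24 hr. Luminescence was read after ONE-Glo addition.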
# [6] = target: Cytochrome P450 2D6 (Homo sapiens) (UniProt P10635); experiment: Cytochrome P450 Family 2 Subfamily D Member 6 (CYP2D6) small molecule antagonists: luciferase reporter qHTS assay (AID 1671196); further: nearly all actives have a fitted effect of over 50% in size; further: potency means the concentration at half of the fitted maximal effect; on activity change, negative = inhibition: series mostly up to about 120 µM
# Sequence of Cytochrome P450 2D6 (Homo sapiens) (P10635 whole entry, looked up): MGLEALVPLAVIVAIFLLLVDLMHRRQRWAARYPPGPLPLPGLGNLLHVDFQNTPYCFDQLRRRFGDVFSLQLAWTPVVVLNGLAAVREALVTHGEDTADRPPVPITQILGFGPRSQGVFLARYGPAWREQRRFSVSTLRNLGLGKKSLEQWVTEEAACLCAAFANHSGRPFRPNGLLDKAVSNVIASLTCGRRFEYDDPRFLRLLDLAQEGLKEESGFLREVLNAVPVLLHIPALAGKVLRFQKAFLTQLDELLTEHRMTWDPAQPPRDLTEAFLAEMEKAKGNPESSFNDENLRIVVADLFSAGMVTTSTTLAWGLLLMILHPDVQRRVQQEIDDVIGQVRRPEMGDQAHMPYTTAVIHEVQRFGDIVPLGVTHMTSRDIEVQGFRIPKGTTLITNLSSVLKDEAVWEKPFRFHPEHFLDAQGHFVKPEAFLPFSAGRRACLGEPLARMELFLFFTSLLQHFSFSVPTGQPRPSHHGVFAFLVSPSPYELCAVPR
# How it was run: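 CYP2D6 enzyme–substrate mix was held with compound for 10 min at room temperature, then NADPH regeneration solution was added and the reaction ran 1 h at room temperature. Luciferin product was detected by luminescence after 20 min with detection reagent.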
# [7] = target: Cytochrome P450 2C19 (Homo sapiens) (UniProt P33261); experiment: Cytochrome P450 Family 2 Subfamily C Member 19 (CYP2C19) small molecule antagonists: luciferase reporter qHTS assay (AID 1671197); further: nearly all actives have a fitted effect of over 65% in size; further: potency means the concentration at half of the fitted maximal effect; on activity change, negative = inhibition: series mostly up to about 120 µM
# Sequence of Cytochrome P450 2C19 (Homo sapiens) (P33261 whole entry, looked up): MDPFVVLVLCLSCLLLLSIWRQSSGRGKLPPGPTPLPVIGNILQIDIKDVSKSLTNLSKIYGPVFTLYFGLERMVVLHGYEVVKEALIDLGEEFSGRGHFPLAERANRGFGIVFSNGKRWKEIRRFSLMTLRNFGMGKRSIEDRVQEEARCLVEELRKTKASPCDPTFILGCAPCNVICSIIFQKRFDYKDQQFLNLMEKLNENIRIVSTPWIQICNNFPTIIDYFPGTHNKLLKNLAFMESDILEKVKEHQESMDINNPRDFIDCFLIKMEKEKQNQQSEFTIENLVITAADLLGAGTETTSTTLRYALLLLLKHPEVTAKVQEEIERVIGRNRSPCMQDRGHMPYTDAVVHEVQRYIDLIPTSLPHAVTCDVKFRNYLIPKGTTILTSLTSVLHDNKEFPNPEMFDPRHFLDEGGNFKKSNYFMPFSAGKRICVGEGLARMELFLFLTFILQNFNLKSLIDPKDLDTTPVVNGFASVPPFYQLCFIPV
# How it was run: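 P450-Glo CYP2C19 screening system; proluciferin substrate; DMSO compound stocks; 10 min RT preincubation; NADPH regeneration, 1 h at 37C; luciferin detection reagent, 20 min RT; luminescence as RLU.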
# [8] = target: Cytochrome P450 1A2 (Homo sapiens) (UniProt P05177); experiment: Cytochrome P450 Family 1 Subfamily A Member 2 (CYP1A2) small molecule antagonists: luciferase reporter qHTS assay (AID 1671199); further: nearly all actives have a fitted effect of over 50% in size; further: potency means the concentration at half of the fitted maximal effect; on activity change, negative = inhibition: series mostly up to about 120 µM
# Sequence of Cytochrome P450 1A2 (Homo sapiens) (P05177 whole entry, looked up): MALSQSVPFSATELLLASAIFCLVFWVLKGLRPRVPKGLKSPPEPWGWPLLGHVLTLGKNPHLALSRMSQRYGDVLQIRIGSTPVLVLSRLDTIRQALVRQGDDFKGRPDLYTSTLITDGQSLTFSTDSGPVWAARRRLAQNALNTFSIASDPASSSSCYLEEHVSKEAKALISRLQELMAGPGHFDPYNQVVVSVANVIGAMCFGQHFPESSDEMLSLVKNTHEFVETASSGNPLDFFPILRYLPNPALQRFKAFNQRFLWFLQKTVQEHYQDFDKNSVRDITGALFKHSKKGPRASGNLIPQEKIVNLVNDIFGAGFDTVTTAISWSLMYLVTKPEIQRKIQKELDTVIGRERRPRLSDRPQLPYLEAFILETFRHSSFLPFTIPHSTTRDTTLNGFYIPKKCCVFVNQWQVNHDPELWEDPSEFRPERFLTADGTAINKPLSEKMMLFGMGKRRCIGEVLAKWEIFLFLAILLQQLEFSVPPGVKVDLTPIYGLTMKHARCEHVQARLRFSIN
# How it was run: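 Human CYP1A2 activity measured with a P450-Glo proluciferin substrate; compounds in DMSO preincubated 10 min at room temperature with enzyme-substrate mix, then NADPH regeneration system added for 1 h. Luciferin detection reagent, 20 min, luminescence read.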
# [9] = target: Cytochrome P450 3A4 (Homo sapiens) (UniProt P08684); experiment: Cytochrome P450 Family 3 Subfamily A Member 4 (CYP3A4) small molecule antagonists: luciferase reporter qHTS assay (AID 1671201); further: nearly all actives have a fitted effect of over 50% in size; further: potency means the concentration at half of the fitted maximal effect; on activity change, negative = inhibition: series mostly up to about 120 µM
# Sequence of Cytochrome P450 3A4 (Homo sapiens) (P08684 whole entry, looked up): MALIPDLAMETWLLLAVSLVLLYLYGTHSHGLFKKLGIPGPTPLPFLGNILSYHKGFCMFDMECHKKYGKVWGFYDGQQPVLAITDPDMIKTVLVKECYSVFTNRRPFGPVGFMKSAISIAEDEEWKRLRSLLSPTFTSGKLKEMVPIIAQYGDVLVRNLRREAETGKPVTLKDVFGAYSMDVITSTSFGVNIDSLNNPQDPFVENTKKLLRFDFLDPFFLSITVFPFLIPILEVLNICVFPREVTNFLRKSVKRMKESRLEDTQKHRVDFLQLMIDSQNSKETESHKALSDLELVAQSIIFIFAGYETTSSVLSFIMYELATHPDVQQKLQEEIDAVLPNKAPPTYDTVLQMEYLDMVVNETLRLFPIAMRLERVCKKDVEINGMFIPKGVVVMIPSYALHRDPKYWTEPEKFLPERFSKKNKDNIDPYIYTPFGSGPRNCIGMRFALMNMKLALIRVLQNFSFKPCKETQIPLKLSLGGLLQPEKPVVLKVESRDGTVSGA
# How it was run: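 Proluciferin-to-luciferin conversion by CYP3A4, NADPH-regenerated, 1 h RT; luminescence read as RLU. Ketoconazole as control.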
# [10] = target: Voltage-gated inwardly rectifying potassium channel KCNH2 (Homo sapiens) (UniProt Q12809); experiment: Human Ether-a-go-go-Related Gene (hERG) channel small molecule antagonists: fluorescence cell-based qHTS assay (AID 1671200); further: nearly all actives have a fitted effect of over 50% in size; further: potency means the concentration at half of the fitted maximal effect;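 on activity change, negative = inhibition: hERG-expressing U2OS cells given a thallium stimulus after FluxOR II dye loading; series mostly up to about 77 µM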
# Sequence of Voltage-gated inwardly rectifying potassium channel KCNH2 (Homo sapiens) (Q12809 whole entry, looked up): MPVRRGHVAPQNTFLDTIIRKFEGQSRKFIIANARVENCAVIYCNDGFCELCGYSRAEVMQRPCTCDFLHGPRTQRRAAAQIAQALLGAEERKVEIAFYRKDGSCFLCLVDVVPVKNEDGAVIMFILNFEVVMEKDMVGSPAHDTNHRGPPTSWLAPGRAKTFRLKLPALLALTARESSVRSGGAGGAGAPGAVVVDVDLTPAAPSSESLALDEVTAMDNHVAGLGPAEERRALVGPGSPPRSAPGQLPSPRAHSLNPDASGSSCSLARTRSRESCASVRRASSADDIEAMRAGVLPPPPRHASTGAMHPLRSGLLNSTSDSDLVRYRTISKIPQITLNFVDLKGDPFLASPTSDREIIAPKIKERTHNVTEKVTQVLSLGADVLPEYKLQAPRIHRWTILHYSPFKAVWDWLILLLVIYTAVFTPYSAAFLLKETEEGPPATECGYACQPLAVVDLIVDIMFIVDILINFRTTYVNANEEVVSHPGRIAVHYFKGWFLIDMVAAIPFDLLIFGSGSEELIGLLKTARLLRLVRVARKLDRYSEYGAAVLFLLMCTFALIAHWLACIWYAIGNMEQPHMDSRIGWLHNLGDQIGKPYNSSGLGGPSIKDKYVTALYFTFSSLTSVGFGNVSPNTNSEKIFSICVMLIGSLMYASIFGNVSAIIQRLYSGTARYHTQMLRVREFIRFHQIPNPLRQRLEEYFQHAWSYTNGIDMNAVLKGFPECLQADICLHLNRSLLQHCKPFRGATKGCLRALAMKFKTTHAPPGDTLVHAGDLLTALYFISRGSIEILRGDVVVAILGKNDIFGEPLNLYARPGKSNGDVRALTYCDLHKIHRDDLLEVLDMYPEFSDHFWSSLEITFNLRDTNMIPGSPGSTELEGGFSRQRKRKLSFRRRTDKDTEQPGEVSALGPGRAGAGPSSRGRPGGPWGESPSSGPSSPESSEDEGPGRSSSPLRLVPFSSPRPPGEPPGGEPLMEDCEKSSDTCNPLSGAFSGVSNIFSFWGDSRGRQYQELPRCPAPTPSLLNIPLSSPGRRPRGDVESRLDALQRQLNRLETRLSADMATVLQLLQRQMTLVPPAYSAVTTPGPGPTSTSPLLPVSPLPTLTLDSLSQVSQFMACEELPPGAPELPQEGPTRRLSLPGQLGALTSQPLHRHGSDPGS
# How it was run: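 Kinetic two-minute fluorescence traces, sampled at 1 s, were collected following thallium stimulus of U2OS cells (1000 per well) that had been cultured overnight at 37 C and loaded with FluxOR II.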
# [11] = target: Nuclear receptor subfamily 1 group I member 2 (Rattus norvegicus) (UniProt Q9R1A7); experiment: Rat pregnane X receptor (rPXR) activation by small molecules, qHTS assay (AID 1346983); conditions: rPXR luciferase reporter cells, One-Glo luminescence, 24 h; active compounds read high; further: nearly all actives have a fitted effect of over 20% in size
# Sequence of Nuclear receptor subfamily 1 group I member 2 (Rattus norvegicus) (Q9R1A7 whole entry, looked up): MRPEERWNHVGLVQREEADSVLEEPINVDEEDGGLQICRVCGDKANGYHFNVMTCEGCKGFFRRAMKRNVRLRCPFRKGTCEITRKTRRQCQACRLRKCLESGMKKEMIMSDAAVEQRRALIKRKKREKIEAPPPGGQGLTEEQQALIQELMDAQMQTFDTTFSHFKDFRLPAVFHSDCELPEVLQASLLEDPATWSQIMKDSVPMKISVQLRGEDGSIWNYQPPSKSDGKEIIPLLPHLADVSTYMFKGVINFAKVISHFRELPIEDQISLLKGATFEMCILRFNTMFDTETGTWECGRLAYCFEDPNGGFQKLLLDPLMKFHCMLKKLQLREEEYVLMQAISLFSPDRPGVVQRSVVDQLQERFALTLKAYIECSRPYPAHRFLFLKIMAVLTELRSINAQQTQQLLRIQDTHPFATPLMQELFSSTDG
# How it was run: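 Cell-based rPXR activation assay: rPXR cells, 2,000 per well, rested 5hr at 37 C, then exposed to compounds in DMSO for 24 hr at 37 C. Luciferase activity read by One-Glo luminescence after 30 min at room temperature.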
# [12] = target: Nuclear receptor subfamily 1 group I member 2 (Homo sapiens) (UniProt O75469); experiment: CYP3A4 induction through human pregnane X receptor (PXR) by small molecules, qHTS assay (AID 1346984); further: nearly all actives have a fitted effect of over 40% in size
# How it was run: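 DPX-2 cells (HepG2 co-transfected with PXR and CYP3A4 promoter-luciferase) treated with compounds 24 h at 37C; luciferin-IPA CYP3A4 substrate 3uM final added for 3 h, then One-Glo; luminescence read. qHTS format.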
# [13] = target: Nuclear receptor subfamily 1 group I member 2 (Homo sapiens) (UniProt O75469); experiment: Human pregnane X receptor (PXR) activation by small molecules, qHTS assay (AID 1346985); further: nearly all actives have a fitted effect of over 40% in size
# How it was run: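 DPX-2 cells (HepG2 co-transfected with a PXR response element and a CYP3A4-promoter luciferase construct) were seeded at 2,000 per well, rested 5 hr at 37C, then exposed to DMSO-dissolved compounds for 24 hr. Activation was read as luciferase luminescence.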
# [14] = target: Cytochrome P450 2C9 (Homo sapiens) (UniProt P11712); experiment: Cytochrome P450 Family 2 Subfamily C Member 9 (CYP2C9) small molecule antagonists: luciferase reporter qHTS assay (AID 1671198); further: nearly all actives have a fitted effect of over 50% in size; further: potency means the concentration at half of the fitted maximal effect; on activity change, negative = inhibition: series mostly up to about 120 µM
# Sequence of Cytochrome P450 2C9 (Homo sapiens) (P11712 whole entry, looked up): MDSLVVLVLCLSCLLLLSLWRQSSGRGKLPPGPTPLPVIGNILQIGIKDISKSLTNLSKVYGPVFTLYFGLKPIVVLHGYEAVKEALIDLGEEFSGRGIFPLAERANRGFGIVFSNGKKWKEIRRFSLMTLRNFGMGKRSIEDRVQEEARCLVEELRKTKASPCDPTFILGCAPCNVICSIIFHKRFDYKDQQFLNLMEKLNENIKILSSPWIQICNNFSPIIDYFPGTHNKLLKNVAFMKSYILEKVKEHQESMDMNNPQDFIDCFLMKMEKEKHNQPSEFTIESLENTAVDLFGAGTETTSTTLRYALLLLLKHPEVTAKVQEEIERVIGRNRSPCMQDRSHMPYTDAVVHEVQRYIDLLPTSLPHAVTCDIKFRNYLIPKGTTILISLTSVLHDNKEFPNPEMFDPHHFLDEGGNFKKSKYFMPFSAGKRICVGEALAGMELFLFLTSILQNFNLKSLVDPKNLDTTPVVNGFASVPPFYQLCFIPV
# How it was run: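 P450-Glo proluciferin substrate with CYP2C9 enzyme; 10 min RT preincubation, then NADPH regeneration 1 h at 37C; luciferin detection reagent 20 min RT, luminescence in relative luminescence units.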
# [15] = Caspase-3/7 induction in CHO-K1 cells by small molecules, qHTS assay (AID 1346980); further: nearly all actives have a fitted effect of over 15% in size
# How it was run: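 Wild-type CHO-K1 cells exposed to compounds for 17hr at 37 C, 5% CO2. Caspase-3/7 activity then measured by Caspase-Glo 3/7 luminescence after 30min at room temperature.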
structure (smiles),measurement,setting,value
CC(C)CCOC(=O)/C=C/c1ccccc1,Potency,[1],inactive
same,Potency,[2],inactive
same,Potency,[3],inactive
same,Potency,[4],inactive
same,Potency,[5],inactive
same,Potency,[6],inactive
same,Potency,[7],63.5 µM (active)
same,Potency,[8],22.5 µM (active)
same,Potency,[9],inactive
C=C(C)C(=O)OCCCCCCCCCC,Potency,[1],48.9 µM (active)
same,Potency,[2],inactive
same,Potency,[3],54.9 µM (active)
same,Potency,[4],61.6 µM (active)
same,Potency,[5],30.9 µM (active)
same,Potency,[7],56.8 µM (active)
same,Potency,[8],inactive
same,Potency,[10],inactive
same,Potency,[9],inactive
CCCCCCCCCCCCCC[N+](C)(C)C,Potency,[1],52.7 µM (active) and 27.3 µM (active) and 26.6 µM (active)
same,Potency,[2],inactive
same,Potency,[3],59.1 µM (active) and 38.5 µM (active)
same,Potency,[4],61.1 µM (active)
same,Potency,[5],inactive
same,max activation,[11],-17%
same,Potency,[12],inactive
same,Potency,[13],inactive
same,Potency,[6],3.06 µM (active) and 3.17 µM (active) and 3.47 µM (active)
same,Potency,[7],63.2 µM (active)
same,Potency,[14],inactive
same,Potency,[10],13.3 µM (active) and 19.5 µM (active) and 21.3 µM (active)
same,Potency,[9],inactive
Cc1cc(=O)oc2cc(O)cc(O)c12,Potency,[1],inactive
same,Potency,[2],inactive
same,Potency,[15],inactive
same,Potency,[5],61.3 µM (active)
same,Potency,[6],inactive
same,Potency,[10],inactive
same,Potency,[9],20.1 µM (active)
O=C1CCCCCCCCCCCCCCCO1,Potency,[1],inactive
same,Potency,[2],inactive
same,Potency,[3],inactive
same,Potency,[4],inactive
same,Potency,[5],inactive
same,Potency,[6],inactive
same,Potency,[7],inactive
same,Potency,[14],inactive
same,Potency,[8],inactive
same,Potency,[10],inactive
CC(C)Cn1cnc2c(N)nc3ccccc3c21,"activity change, negative = cytotoxicity",[1],-9.27% [at 19 µM]
same,caspase activation,[2],-2.38% [at 19 µM]
same,"activity change, negative = cytotoxicity",[3],-8.58% [at 19 µM]
same,"activity change, negative = cytotoxicity",[4],-2.64% [at 19 µM]
same,activation,[5],5.89% [at 19 µM]
same,max activation,[11],2.02%
same,Potency,[12],inactive
same,"activity change, negative = inhibition",[7],10.1% [at 23.6 µM]
same,"activity change, negative = inhibition",[14],-3.29% [at 23.6 µM]
same,"activity change, negative = inhibition",[10],-8.33% [at 15.8 µM]
same,"activity change, negative = inhibition",[9],54.2% [at 23.6 µM]
CCCCCCCCCCCCCCCC[N+](C)(C)CC,Potency,[1],54.6 µM (active)
same,Potency,[2],inactive
same,Potency,[3],43.4 µM (active) and 29.8 µM (active)
same,Potency,[4],61.3 µM (active)
same,Potency,[5],inactive
same,max activation,[11],-22.3%
same,Potency,[12],inactive
same,Potency,[13],inactive
same,Potency,[6],566 nM (active) and 871 nM (active)
same,Potency,[7],inactive
same,Potency,[8],inactive
O=c1oc2cc(O)ccc2c2oc3cc(O)ccc3c12,Potency,[1],inactive
same,Potency,[2],inactive
same,Potency,[3],inactive
same,Potency,[4],inactive
same,Potency,[5],65.7 µM (active)
same,Potency,[7],76.4 µM (active)
same,Potency,[14],68.1 µM (active)
same,Potency,[8],8.57 µM (active)
same,Potency,[10],inactive
same,Potency,[9],19.2 µM (active)
